According to PubChem BioAssay (EPA / NIEHS):
Results filed as inconclusive are left out. Active and inactive are the calls of the source. The calls were made as follows: active = hit-call score of the fitted dose curve at least 0.9, where 1 is the maximum; inconclusive = response in the unintended direction; inactive = score below 0.9.

Assay: CCTE_Harrill_HTTr_CellCount_MCF7: CCTE's Cell Proliferation Assessment for the High-Throughput Transcriptomics (HTTr) Platform, Harrill Lab (AID 2284012);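 also: cells exposed to compound for six hours; intended direction is loss of nuclei count meaning fewer cells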
Procedure, shortened: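 Cell count served as viability reporter: loss of Hoechst-stained nuclei, counted by high content imaging, marks decreased growth or survival. Exposure was 6 h in MCF-7 cells across eight concentrations, with DMSO as baseline.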

SMILES | outcome
Fc1ccc(Br)cc1 | inactive
COC(=O)C=Cc1ccccc1 | inactive
O=C(OCc1ccccc1)c1ccc(O)cc1 | inactive
O=C(O)/C=C/c1ccccc1 | inactive
C=C[C@@]1(C)CC(=O)[C@]2(O)[C@@]3(C)[C@@H](O)CCC(C)(C)[C@@H]3[C@H](O)[C@H](OC(C)=O)[C@@]2(C)O1 | inactive
N#Cc1ccc(C2CCCc3cncn32)cc1 (stereo not given) | inactive
c1ccc2cnccc2c1 | inactive
CC(C)OC(=O)c1ccccc1 | inactive
CC(=O)OCC=C(C)C | inactive
CCCc1ccc(O)c(OC)c1 | inactive
C=C(C)C1CC=C(C)CC1 (stereo not given) | inactive
CC(=O)OCCc1ccccc1 | inactive
CC(C)[N+](C)(CCOC(=O)C1c2ccccc2Oc2ccccc21)C(C)C | inactive
CN(C)c1ccc2nc3ccc(=[N+](C)C)cc-3sc2c1 | inactive
CCCCCCCO | inactive
Nc1ncnc2nc[nH]c12 | inactive
Cc1noc(NS(=O)(=O)c2ccc(N)cc2)c1C | inactive
CC(C)(C)NC(=O)[C@H]1CC[C@H]2[C@@H]3CC[C@H]4NC(=O)C=C[C@]4(C)[C@H]3CC[C@]12C | inactive

SMILES | outcome
CCCCC(C=O)CC (stereo not given) | inactive
CC(=O)/C=C/C1C(C)=CCCC1(C)C (stereo not given) | inactive
CC(C)(O)Cc1ccccc1 | inactive
C=C(C)[C@@H]1CC=C(C)CC1 | inactive
CCOC(=O)C1=NOC(c2ccccc2)(c2ccccc2)C1 | inactive
CCCCCCC=O | inactive
CC(C=O)c1ccccc1 (stereo not given) | inactive
C=CCCCCCCCCC=O | inactive
CCCCC1C(=O)N(c2ccccc2)N(c2ccccc2)C1=O | inactive
O=C(O)CCC(=O)O | inactive
CC=CC(=O)OCC(C)C | inactive
O=C(O[C@@H]1Cc2c(O)cc(O)cc2O[C@@H]1c1cc(O)c(O)c(O)c1)c1cc(O)c(O)c(O)c1 | inactive
O=C(O)CCCC(=O)O | inactive
CC(C)(CO)C(O)C(=O)NCCCO (stereo not given) | inactive
CC(=O)c1ccc(S(=O)(=O)NC(=O)NC2CCCCC2)cc1 | inactive
CC(=O)CCC=C(C)C | inactive
CC(=O)CCC1=C(C)CCCC1(C)C | inactive
